{"source": "PubChem BioAssay (EPA / NIEHS)", "note": "The source made the active and inactive calls. The calls were made as follows: active = hit-call score of the fitted dose curve at least 0.9, where 1 is the maximum; inactive = score below 0.9.", "data": [{"read-out": "Macrophage colony-stimulating factor (MCSF), CSF1 (gene 1435)", "test": "BSK_CASM3C_MCSF: BioMAP Diversity Plus: CASM3C Assay for Macrophage colony-stimulating factor (MCSF) Biomarker Activity (AID 2283044);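 also: M-CSF protein amount quantified by ELISA after 24 h exposure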", "conditions": "primary human coronary artery smooth muscle cells; actives raise or lower the signal", "values": [{"smiles": "COCCOC[C@H](CC1(C(=O)NC2CCC(C(=O)O)CC2)CCCC1)C(=O)Oc1ccc2c(c1)CCC2", "note": "(some centres not stated)", "outcome": "inactive"}, {"smiles": "CC(=O)OC/C=C(\\C)CCC=C(C)C", "outcome": "inactive"}, {"smiles": "Cc1cccc(Nc2cc(Cl)nc(SCC(=O)O)n2)c1C", "outcome": "inactive"}, {"smiles": "CC=Cc1ccc(O)c(OC)c1", "outcome": "inactive"}, {"smiles": "CCNc1cccc(C)c1", "outcome": "inactive"}, {"smiles": "O=C(OCCCCCOC(=O)c1ccccc1)c1ccccc1", "outcome": "inactive"}, {"smiles": "O=c1[nH]cc(F)c(=O)[nH]1", "outcome": "inactive"}, {"smiles": "NCC1(Cc2noc(=O)[nH]2)CCCCC1", "outcome": "inactive"}, {"smiles": "Oc1ccc2ccccc2c1N=Nc1ccccc1", "outcome": "inactive"}, {"smiles": "Cc1cc(=O)[nH]c(=S)[nH]1", "outcome": "inactive"}, {"smiles": "NC(=O)Cn1c(=O)cc(CCN2CCN(c3nccc4sccc34)CC2)c2ccc(F)cc21", "outcome": "inactive"}, {"smiles": "CC(C)c1ccc(C(=O)N=C(N)N)cc1S(C)(=O)=O", "outcome": "inactive"}, {"smiles": "C1CCC(SSC2CCCCC2)CC1", "outcome": "inactive"}, {"smiles": "CCCCN(CCCC)CCCC", "outcome": "inactive"}, {"smiles": "OC[C@@H](O)[C@@H](O)[C@H](O)[C@H](O)CO", "outcome": "inactive"}, {"smiles": "CC(C)(C)c1cc(O)c(C(C)(C)C)cc1O", "outcome": "inactive"}, {"smiles": "NS(=O)(=O)c1cc2c(cc1Cl)NCNS2(=O)=O", "outcome": "inactive"}, {"smiles": "Cc1nc(-c2ccc3c(c2)CCN(CCC2CCC(NC(=O)/C=C/c4ccc(F)cc4)CC2)CC3)no1", "note": "(configuration not stated)", "outcome": "inactive"}, {"smiles": "CC(=O)C(C)=CC1C(C)=CCCC1(C)C", "note": "(configuration not stated)", "outcome": "inactive"}, {"smiles": "CCCCCCOCCO", "outcome": "inactive"}, {"smiles": "C[Si]1(C)O[Si](C)(C)O[Si](C)(C)O[Si](C)(C)O1", "outcome": "inactive"}, {"smiles": "Oc1ccc2c(c1)OC[C@@H](N1CCC(O)(c3ccc(F)cc3)CC1)[C@H]2O", "outcome": "inactive"}, {"smiles": "CN1CCN(Cc2cc(-c3ccc4[nH]c(=O)oc4c3)co2)[C@@H](c2ccc(F)cc2)C1", "outcome": "inactive"}, {"smiles": "CCOC(=O)C(C)(C)Oc1ccc(Cl)cc1", "outcome": "inactive"}, {"smiles": "C=CCc1ccc(O)c(OC)c1", "outcome": "inactive"}, {"smiles": "COc1cc(S(=O)(=O)O)c(C)cc1N=Nc1c(O)ccc2cc(S(=O)(=O)O)ccc12", "outcome": "inactive"}, {"smiles": "CCCc1cc(=O)[nH]c(=S)[nH]1", "outcome": "inactive"}, {"smiles": "O=[N+]([O-])C(CO)(CO)CO", "outcome": "inactive"}, {"smiles": "CC1=C(/C=C/C(C)=C/C=C/C(C)=C/CO)C(C)(C)CCC1", "outcome": "inactive"}]}, {"read-out": "Low-density lipoprotein receptor (LDLR), LDLR (gene 3949)", "test": "BSK_CASM3C_LDLR: BioMAP Diversity Plus: CASM3C Assay for Low-density lipoprotein receptor (LDLR) Biomarker Activity (AID 2283045);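 also: LDLR protein level on the cell surface quantified by ELISA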", "conditions": "primary human coronary artery smooth muscle cells; actives raise or lower the signal", "values": [{"smiles": "COCCOC[C@H](CC1(C(=O)NC2CCC(C(=O)O)CC2)CCCC1)C(=O)Oc1ccc2c(c1)CCC2", "note": "(some centres not stated)", "outcome": "inactive"}, {"smiles": "CC(=O)OC/C=C(\\C)CCC=C(C)C", "outcome": "inactive"}, {"smiles": "Cc1cccc(Nc2cc(Cl)nc(SCC(=O)O)n2)c1C", "outcome": "inactive"}, {"smiles": "CC=Cc1ccc(O)c(OC)c1", "outcome": "inactive"}, {"smiles": "CCNc1cccc(C)c1", "outcome": "inactive"}, {"smiles": "O=C(OCCCCCOC(=O)c1ccccc1)c1ccccc1", "outcome": "inactive"}, {"smiles": "O=c1[nH]cc(F)c(=O)[nH]1", "outcome": "inactive"}, {"smiles": "NCC1(Cc2noc(=O)[nH]2)CCCCC1", "outcome": "inactive"}, {"smiles": "Oc1ccc2ccccc2c1N=Nc1ccccc1", "outcome": "inactive"}, {"smiles": "Cc1cc(=O)[nH]c(=S)[nH]1", "outcome": "inactive"}, {"smiles": "NC(=O)Cn1c(=O)cc(CCN2CCN(c3nccc4sccc34)CC2)c2ccc(F)cc21", "AC50": "27.5 µM (active)"}, {"smiles": "CC(C)c1ccc(C(=O)N=C(N)N)cc1S(C)(=O)=O", "outcome": "inactive"}, {"smiles": "C1CCC(SSC2CCCCC2)CC1", "outcome": "inactive"}, {"smiles": "CCCCN(CCCC)CCCC", "outcome": "inactive"}, {"smiles": "OC[C@@H](O)[C@@H](O)[C@H](O)[C@H](O)CO", "outcome": "inactive"}, {"smiles": "CC(C)(C)c1cc(O)c(C(C)(C)C)cc1O", "outcome": "inactive"}, {"smiles": "NS(=O)(=O)c1cc2c(cc1Cl)NCNS2(=O)=O", "outcome": "inactive"}, {"smiles": "Cc1nc(-c2ccc3c(c2)CCN(CCC2CCC(NC(=O)/C=C/c4ccc(F)cc4)CC2)CC3)no1", "note": "(configuration not stated)", "outcome": "inactive"}, {"smiles": "CC(=O)C(C)=CC1C(C)=CCCC1(C)C", "note": "(configuration not stated)", "outcome": "inactive"}, {"smiles": "CCCCCCOCCO", "outcome": "inactive"}, {"smiles": "C[Si]1(C)O[Si](C)(C)O[Si](C)(C)O[Si](C)(C)O1", "outcome": "inactive"}, {"smiles": "Oc1ccc2c(c1)OC[C@@H](N1CCC(O)(c3ccc(F)cc3)CC1)[C@H]2O", "outcome": "inactive"}, {"smiles": "CN1CCN(Cc2cc(-c3ccc4[nH]c(=O)oc4c3)co2)[C@@H](c2ccc(F)cc2)C1", "outcome": "inactive"}, {"smiles": "CCOC(=O)C(C)(C)Oc1ccc(Cl)cc1", "outcome": "inactive"}, {"smiles": "C=CCc1ccc(O)c(OC)c1", "outcome": "inactive"}, {"smiles": "COc1cc(S(=O)(=O)O)c(C)cc1N=Nc1c(O)ccc2cc(S(=O)(=O)O)ccc12", "outcome": "inactive"}, {"smiles": "CCCc1cc(=O)[nH]c(=S)[nH]1", "outcome": "inactive"}, {"smiles": "O=[N+]([O-])C(CO)(CO)CO", "outcome": "inactive"}, {"smiles": "CC1=C(/C=C/C(C)=C/C=C/C(C)=C/CO)C(C)(C)CCC1", "outcome": "inactive"}]}, {"read-out": "Monocyte Chemoattractant Protein-1 (MCP1), CCL2 (gene 6347)", "test": "BSK_CASM3C_MCP1: BioMAP Diversity Plus: CASM3C Assay for Monocyte Chemoattractant Protein-1 (MCP1) Biomarker Activity (AID 2283046);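 also: MCP-1 level quantified by ELISA 24 h after dosing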", "conditions": "primary human coronary artery smooth muscle cells; actives raise or lower the signal", "values": [{"smiles": "COCCOC[C@H](CC1(C(=O)NC2CCC(C(=O)O)CC2)CCCC1)C(=O)Oc1ccc2c(c1)CCC2", "note": "(some centres not stated)", "outcome": "inactive"}, {"smiles": "CC(=O)OC/C=C(\\C)CCC=C(C)C", "outcome": "inactive"}, {"smiles": "Cc1cccc(Nc2cc(Cl)nc(SCC(=O)O)n2)c1C", "outcome": "inactive"}, {"smiles": "CC=Cc1ccc(O)c(OC)c1", "outcome": "inactive"}, {"smiles": "CCNc1cccc(C)c1", "outcome": "inactive"}, {"smiles": "O=C(OCCCCCOC(=O)c1ccccc1)c1ccccc1", "outcome": "inactive"}, {"smiles": "O=c1[nH]cc(F)c(=O)[nH]1", "outcome": "inactive"}, {"smiles": "NCC1(Cc2noc(=O)[nH]2)CCCCC1", "outcome": "inactive"}, {"smiles": "Oc1ccc2ccccc2c1N=Nc1ccccc1", "outcome": "inactive"}, {"smiles": "Cc1cc(=O)[nH]c(=S)[nH]1", "outcome": "inactive"}, {"smiles": "NC(=O)Cn1c(=O)cc(CCN2CCN(c3nccc4sccc34)CC2)c2ccc(F)cc21", "outcome": "inactive"}, {"smiles": "CC(C)c1ccc(C(=O)N=C(N)N)cc1S(C)(=O)=O", "outcome": "inactive"}, {"smiles": "C1CCC(SSC2CCCCC2)CC1", "AC50": "31.5 µM (active)"}, {"smiles": "CCCCN(CCCC)CCCC", "outcome": "inactive"}, {"smiles": "OC[C@@H](O)[C@@H](O)[C@H](O)[C@H](O)CO", "outcome": "inactive"}, {"smiles": "CC(C)(C)c1cc(O)c(C(C)(C)C)cc1O", "outcome": "inactive"}, {"smiles": "NS(=O)(=O)c1cc2c(cc1Cl)NCNS2(=O)=O", "outcome": "inactive"}, {"smiles": "Cc1nc(-c2ccc3c(c2)CCN(CCC2CCC(NC(=O)/C=C/c4ccc(F)cc4)CC2)CC3)no1", "note": "(configuration not stated)", "AC50": "13.8 µM (active)"}, {"smiles": "CC(=O)C(C)=CC1C(C)=CCCC1(C)C", "note": "(configuration not stated)", "outcome": "inactive"}, {"smiles": "CCCCCCOCCO", "outcome": "inactive"}, {"smiles": "C[Si]1(C)O[Si](C)(C)O[Si](C)(C)O[Si](C)(C)O1", "outcome": "inactive"}, {"smiles": "Oc1ccc2c(c1)OC[C@@H](N1CCC(O)(c3ccc(F)cc3)CC1)[C@H]2O", "outcome": "inactive"}, {"smiles": "CN1CCN(Cc2cc(-c3ccc4[nH]c(=O)oc4c3)co2)[C@@H](c2ccc(F)cc2)C1", "AC50": "0.736 µM (active)"}, {"smiles": "CCOC(=O)C(C)(C)Oc1ccc(Cl)cc1", "outcome": "inactive"}, {"smiles": "C=CCc1ccc(O)c(OC)c1", "outcome": "inactive"}, {"smiles": "COc1cc(S(=O)(=O)O)c(C)cc1N=Nc1c(O)ccc2cc(S(=O)(=O)O)ccc12", "outcome": "inactive"}, {"smiles": "CCCc1cc(=O)[nH]c(=S)[nH]1", "outcome": "inactive"}, {"smiles": "O=[N+]([O-])C(CO)(CO)CO", "outcome": "inactive"}, {"smiles": "CC1=C(/C=C/C(C)=C/C=C/C(C)=C/CO)C(C)(C)CCC1", "outcome": "inactive"}]}]}
